Shown is part of a subset that was picked to be rich in hits.
Pf Dd2 inh = Plasmodium falciparum Dd2 growth inhibition | P. falciparum Dd2 growth, SYBR Green, 72 h | Potency, µM (doses to about 28.9 µM), for the others: at the top dose activity, negative = inhibition, usual class: inhibitors | actives 4.3% (n = 120,000) | AID 1347417; active means well fitted inhibition curve with a large enough effect;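 further: plate controls were DMSO vehicle for no effect and reference drug for full effect; nearly all actives have a fitted effect of over 65% in size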
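Infected erythrocytes (Dd2, 0.3% parasitemia, 2.5% hematocrit final) are added to compound in RPMI-1640/Albumax II medium, grown 72 h at 37C in low oxygen, then lysed with saponin/Triton-X containing SYBR Green and read by fluorescence.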
The depositor's hits bear a star; i = inactive; [ ] = another dose, or the depositor's remark. Potency means the concentration at half of the fitted maximal effect.

SMILES	Pf Dd2 inh
COC(=O)[C@H](NC(=O)[C@@H]1C[C@H](NC(=O)NC(C)C)CN1C(=O)CSC)C(C)C	6%[44.1 µM]
CCN(CC)C1(Cc2cc(COC)on2)COC1	36%[44.1 µM]
Cc1nc(C2CC(O)C2)cc(N2CC(N3CCOCC3)C2)n1 (stereo not given)	-13%
COc1ccc(NC(=O)c2ccc3c(c2)OCCN(c2ccccc2)C3)cn1	-24%[44.1 µM]
CC[C@@]1(O)CCN(C(=O)CCc2nc(-c3ccco3)no2)C[C@H]1O	-1%
O=C1NC2(CN(Cc3ccccc3C(F)(F)F)C2)Oc2ccccc21	-14%
Cc1ccc(C(=O)N2CCC(N3C(=O)C4(CCCC4)C3c3ccccc3)CC2)s1 (stereo not given)	-38%
O=C(Cn1ncc2c3ccccc3n(Cc3ccc(F)cc3)c2c1=O)NCCCN1CCCCC1	5µM*
CCOc1ccc(CC(=O)NC2CCc3n[nH]c(=O)n3CC2)cc1OCC (stereo not given)	21%
Cc1ccccc1Cn1cc(-c2ccncc2)cc1C(=O)O	i
COc1ccc(-c2nc3scc(CCNS(=O)(=O)c4ccc(Oc5ccccc5)cc4)n3n2)cc1	-16%
CCc1cc(NCC(O)CN2CCCC2)ncn1 (stereo not given)	5%
CCN(CC)CCCNC(=O)Cc1ccc(NC(=O)N2CCCCc3ccccc32)cc1	17%
CNC(=O)[C@@H]1CN(Cc2ccccc2)C[C@H]1c1n[nH]c(C)n1	-19%
COCc1cc(C[C@@H]2C[C@H](NC(=O)c3ccnc(Cl)c3)C2(C)C)no1	i
CCC(=O)N1CCN(c2nc3c(s2)CC(C(=O)NCc2ccccc2)CC3)CC1 (stereo not given)	7.9µM*
Cc1ccccc1C(=O)Nc1ccc2nc(Nc3cccc(C(F)(F)F)c3)cc(C)c2c1	-9%
COc1cncc(Nc2cnc3ccc(N(C)Cc4ccc(F)cc4)nn23)c1	i
Cc1cccc(CNC(=O)c2ccc(Cn3c(SCc4cccc(F)c4)nc4cccnc43)cc2)c1	i
Cc1ccc2nc(-c3ccc(O)cc3)c(Nc3ccc4c(c3)OCCO4)n2c1	-5%
CC(C)c1ccc(CN2CC(CNC(=O)c3cnn(C)c3)C3(C2)CN(c2ccccc2)C3)cc1 (stereo not given)	i
CC1(C(=O)Nc2ccccc2)CN(Cc2ccccc2)Cc2ccc(N3CCOCC3)nc21 (stereo not given)	i
CCn1ncnc1C(C)NC(=O)Cn1nc(-c2ccccc2)n(CC)c1=O (stereo not given)	-15%
Cc1cc(C)c(CNC(=O)c2nc(-c3cccc(N4CCOCC4)c3)cc3[nH]ccc23)c(=O)[nH]1	8.9µM*
O=C(NCc1ccc2c(c1)OCO2)c1nc(-c2ccc(Cl)cc2Cl)c2ccccn12	i
SMILES	Pf Dd2 inh
COC(=O)[C@H]1CCCN1C(=O)[C@@H]1[C@@H](NC(=O)NC(C)C)CCN1C(=O)c1cccn1C	26%[44.1 µM]
O=C([C@@H]1C[C@H](Oc2ccccc2)CN1C(=O)C1CCC1)N1CCCC1	-13%
Cc1ccc(C(=O)N2CC3CC(C2)[C@H]2CCCC(=O)N2C3)cn1 (stereo not given in full)	11%
CC(C)(C)OC(=O)N1CCC(c2c(C(=O)NC3CCCCC3)cnn2-c2ccc(F)cc2F)CC1	-11%
COCCO[C@H]1C(=O)N(C2CCN(Cc3ccc(C#N)cc3)CC2)[C@H]1c1ccncc1	3%
Cc1ccc(-c2cccc(C=O)c2)cc1Cl	6%[44.1 µM]
CCC1=C(C(=O)OC)C(c2cccc(F)c2)N2C(CC(=O)NCc3cccc(F)c3)=CSC2=N1 (stereo not given)	2.5µM*
c1ccc([C@@H]2CNC[C@H]2COc2ccncc2)nc1	40%
Fc1ccc(-c2noc3ncnc(NCCCN4CCN(c5ccccc5)CC4)c23)cc1	-23%
CC(C)CC1=NC2(CCN(C(=O)c3ccoc3)CC2)C(=O)N1	-2%
CCN(CC)S(=O)(=O)c1ccc(NC(=O)[C@H](CSCc2ccccc2)N2Cc3ccccc3C2=O)cc1	5µM*
CC(C)NC(=O)N1CCCCCCNC(=O)[C@@H]2CCCC[C@@H]21	1%
CCCN1CCCC12Cc1ccccc1CN(C(=O)CCNC(C)=O)C2 (stereo not given)	-9%
Cc1ccc(OCc2ccc(C(=O)N3C[C@H](C4CC4)[C@@H](N)C3)cc2)cc1	10µM*
O=C(C1CCN(C(=O)N2CC3CC(C2)[C@H]2CCCC(=O)N2C3)CC1)N1CCN(c2ncccn2)CC1 (stereo not given in full)	i
CC1CN(C(=O)N2CCC(C(=O)NCc3cccs3)CC2)c2cc(Cl)ccc2O1 (stereo not given)	-18%
COc1ccc(CN2CCOC[C@H](Oc3ccccc3)C2)cc1	7.1µM*
COCCCNc1nc2c(S(=O)(=O)c3ccc(C)cc3)nnn2c2ccccc12	0%
Cc1noc(C)c1CN1CCCN(S(=O)(=O)c2ccccc2)CCC(=O)NCC1	-2%
CC1(c2ccccc2)N(Cc2ccc(O)cc2)C(=O)OC12CCN(CC1CC1)CC2 (stereo not given)	i
C[C@@H](NC(=O)c1cccs1)c1c(-c2ccc(F)cc2)noc1C(=O)O	-11%[44.1 µM]
Cn1nnnc1SCCNCc1ccc(F)cc1	-15%
